The values that follow come from PubChem BioAssay (Tox21).

Several values for one entry are separate records, joined by “and”; a condition that tells them apart may be missing. Identical values can stand only once. A number with no mark means an inactive call. Inconclusive results are not listed. Activity calls are given as the source filed them. Unless noted, calls come from the whole dose curve; as a rule, active = well fitted curve in the direction sought with a large enough effect in the repeat runs; inconclusive = weak or mixed curves; inactive = no such curve, though single readings can be large; an effect the other way counts as inactive or inconclusive.

Assay [1] can be described thus: qHTS assay to test for compound auto fluorescence at 535 nm (green) in HEK293 cells (AID 720680; note: % is set by controls: 0 for no effect and ±100 for the full control effect). (In general: qHTS replaces the single test concentration by a dilution series.)
Assay [2] is described as follows: qHTS assay to test for compound auto fluorescence at 460 nm (blue) in HEK293 cell free culture (AID 720681). Note: % is set by controls: 0 for no effect and ±100 for the full control effect. A digest of the protocol: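 Compounds were added to cell-free DMEM with 10% FBS and fluorescence read directly. The blue channel used 405 nm excitation and 460 nm emission, with triamterene as the reference fluorophore.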
The nature of assay [3]: qHTS assay to test for compound auto fluorescence at 535 nm (green) in HEK293 cell free culture (AID 720682). Note: % is set by controls: 0 for no effect and ±100 for the full control effect. A digest of the protocol:
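Compounds were pin-transferred into cell-free DMEM with 10% FBS, and green fluorescence was read at excitation 485 nm and emission 535 nm. Intensities were expressed as fluorescein-equivalent values.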

Assay [4] in a line: qHTS assay to test for compound auto fluorescence at 590 nm (red) in HEK293 cell free culture (AID 720683). Note: % is set by controls: 0 for no effect and ±100 for the full control effect. A digest of the protocol: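 Cell-free wells of DMEM with 10% FBS received compound, and intrinsic fluorescence was read at excitation/emission 540/590 nm. Values expressed as equivalence to Rose Bengal sodium.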
Assay [5] can be described thus: qHTS assay to test for compound auto fluorescence at 590 nm (red) in HepG2 cell free culture (AID 720684). Note: % is set by controls: 0 for no effect and ±100 for the full control effect. A digest of the protocol: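 Compounds are added to culture medium (MEM, 10% FBS) lacking cells, then fluorescence is read at excitation 540 nm, emission 590 nm, with Rose Bengal sodium as the equivalency standard.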
Assay [6] is described as follows: qHTS assay to test for compound auto fluorescence at 460 nm (blue) in HepG2 cell free culture (AID 720685). Note: % is set by controls: 0 for no effect and ±100 for the full control effect. A digest of the protocol: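 Compound (23 nL) or DMSO pinned into cell-free MEM with 10% FBS; blue fluorescence read at 405/460 nm excitation/emission, expressed as auto-fluorescence equivalency to triamterene.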
Assay [7] is described as follows: qHTS assay to test for compound auto fluorescence at 535 nm (green) in HepG2 cell free culture (AID 720686). Note: % is set by controls: 0 for no effect and ±100 for the full control effect.
Assay [8] can be described thus: qHTS assay to test for compound auto fluorescence at 460 nm (blue) in HepG2 cells (AID 720687). Note: % is set by controls: 0 for no effect and ±100 for the full control effect. A digest of the protocol:
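HepG2 cells in MEM with 10% FBS, attached overnight at 37 C, were exposed to compound or DMSO for 1 hr at 37 C, 5% CO2. Blue fluorescence was read at 405/460 nm, with triamterene as reference fluorophore.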

The target in assay [9] is Glucocorticoid receptor (Homo sapiens) (UniProt P04150). Briefly: qHTS assay to identify small molecule agonists of the glucocorticoid receptor (GR) signaling pathway (AID 720691; active = well fitted activation curve with a large enough effect in the signal ratio in the repeat runs, not every such curve was filed as active; the % refers to the signal ratio; note: % is set by controls: 0 for no effect and ±100 for the full control effect). As to conditions: GR-bla HeLa, beta-lactamase reporter ratio, 18 h; activation: at 62.4 µM (top of the series). A digest of the protocol: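 GR-bla HeLa cells carrying a GRE-driven beta-lactamase reporter, exposed to compounds for 18 h at 37 C. Reporter activation read as fluorescence after 2 h with LiveBLAzer B/G FRET substrate at room temperature.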

For assay [10] the target is unchanged. The experiment in a line: qHTS assay to identify small molecule antagonists of the glucocorticoid receptor (GR) signaling pathway (AID 720692; active = well fitted inhibition curve with a large enough effect in the signal ratio in the repeat runs, not every such curve was filed as active; the % refers to the signal ratio; note: potency is the fitted concentration of half-maximal effect). The method, boiled down:
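GR-bla HeLa cells carrying a GRE-driven beta-lactamase reporter received compound after 4 h plating, then dexamethasone (5 nM final). After 18 h at 37C, the FRET substrate was loaded for 2 h at room temperature and fluorescence read.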

The nature of assay [11]: qHTS assay to identify small molecule antagonists of the glucocorticoid receptor (GR) signaling pathway - cell viability counter screen (AID 720693). Note: nearly all actives have a fitted effect of over 55% in size. Note: potency is the fitted concentration of half-maximal effect.
Assay [12] is described as follows: qHTS assay for identifying genotoxic compounds that show differential cytotoxicity against isogenic chicken DT40 cell lines with known DNA damage response pathways - Rev3 mutant cell line (AID 743014). Note: nearly all actives have a fitted effect of over 55% in size. Note: potency is the fitted concentration of half-maximal effect.
Assay [13] is described as follows: qHTS assay for identifying genotoxic compounds that show differential cytotoxicity against isogenic chicken DT40 cell lines with known DNA damage response pathways - Rad54/Ku70 mutant cell line (AID 743015). Note: nearly all actives have a fitted effect of over 60% in size. Note: potency is the fitted concentration of half-maximal effect.
Assay [14] has as its target Androgen receptor (Homo sapiens) (UniProt P10275). Briefly: qHTS assay to identify small molecule agonists of the androgen receptor (AR) signaling pathway (AID 743036; active = well fitted activation curve with a large enough effect in the signal ratio in the repeat runs, with a control signal flat, not every such curve was filed as active; the % refers to the signal ratio; note: % is set by controls: 0 for no effect and ±100 for the full control effect). A digest of the protocol:
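Activation was read as beta-lactamase FRET signal from LiveBLAzer B/G substrate, added for 2 h at room temperature. Before that, GeneBLAzer AR-UAS-bla GripTite (HEK293) cells had 16 h compound exposure at 37C.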

The target is the same in assay [15]. The experiment in a line: qHTS assay to identify small molecule antagonists of the androgen receptor (AR) signaling pathway using the MDA cell line (AID 743042; note: % is set by controls: 0 for no effect and ±100 for the full control effect; nearly all actives have a fitted effect of over 55% in size). A digest of the protocol: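 MDA-kb2 breast carcinoma cells carrying MMTV-luciferase (AR/GR responsive) were co-treated with compounds and the agonist R1881 for 16 h at 37C. Inhibition read as ONE-Glo luminescence; CellTiter-Fluor fluorescence measured in parallel for cytotoxicity.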

Assay [16] is described as follows: qHTS assay for identifying genotoxic compounds that show differential cytotoxicity against isogenic chicken DT40 cell lines with known DNA damage response pathways - wild type cell line (AID 743012). Note: nearly all actives have a fitted effect of over 60% in size. Note: potency is the fitted concentration of half-maximal effect. A digest of the protocol: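 Wild-type DT40 cells (300/well) exposed to compounds for 40 hours at 37 C/5% CO2. Viability read by CellTiter-Glo luminescence after 30 min at room temperature.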

The nature of assay [17]: qHTS assay to identify small molecule antagonists of the androgen receptor (AR) signaling pathway - cell viability counter screen (AID 743033; note: nearly all actives have a fitted effect of over 45% in size; note: potency is the fitted concentration of half-maximal effect).
Assay [18] can be described thus: qHTS assay to identify small molecule antagonists of the androgen receptor (AR) signaling pathway using the MDA cell line - cell viability counter screen (AID 743041; note: nearly all actives have a fitted effect of over 45% in size; note: potency is the fitted concentration of half-maximal effect). A digest of the protocol: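 Same-well cytotoxicity was assessed by CellTiter-Fluor in MDA-kb2 AR-luc cells after 16 h of compound treatment under R1881 agonism.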
For assay [19], the target named is Androgen receptor (Homo sapiens) (UniProt P10275). The experiment in a line: qHTS assay to identify small molecule agonists of the androgen receptor (AR) signaling pathway using the MDA cell line (AID 743040; note: % is set by controls: 0 for no effect and ±100 for the full control effect; nearly all actives have a fitted effect of over 20% in size). A digest of the protocol:
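Human breast carcinoma MDA-kb2 reporter cells (MMTV-luc, AR/GR elements) were treated for 16 h at 37C in 0% CO2 following a 5 h settling period. Signal was quantified by ONE-Glo luminescence.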

Assay [20] has the same target. The experiment in a line: qHTS assay to identify small molecule antagonists of the androgen receptor (AR) signaling pathway (AID 743035; active = well fitted inhibition curve with a large enough effect in the signal ratio in the repeat runs, not every such curve was filed as active; the % refers to the signal ratio; note: potency is the fitted concentration of half-maximal effect). A digest of the protocol: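 HEK293 cells stably carrying UAS-beta-lactamase reporter, 2,000/well, given compounds plus R1881 agonist and incubated 16 h at 37C. LiveBLAzer B/G FRET substrate then added for 2 h at room temperature before fluorescence reading.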

Chain of Androgen receptor (Homo sapiens) (P10275 whole entry, looked up): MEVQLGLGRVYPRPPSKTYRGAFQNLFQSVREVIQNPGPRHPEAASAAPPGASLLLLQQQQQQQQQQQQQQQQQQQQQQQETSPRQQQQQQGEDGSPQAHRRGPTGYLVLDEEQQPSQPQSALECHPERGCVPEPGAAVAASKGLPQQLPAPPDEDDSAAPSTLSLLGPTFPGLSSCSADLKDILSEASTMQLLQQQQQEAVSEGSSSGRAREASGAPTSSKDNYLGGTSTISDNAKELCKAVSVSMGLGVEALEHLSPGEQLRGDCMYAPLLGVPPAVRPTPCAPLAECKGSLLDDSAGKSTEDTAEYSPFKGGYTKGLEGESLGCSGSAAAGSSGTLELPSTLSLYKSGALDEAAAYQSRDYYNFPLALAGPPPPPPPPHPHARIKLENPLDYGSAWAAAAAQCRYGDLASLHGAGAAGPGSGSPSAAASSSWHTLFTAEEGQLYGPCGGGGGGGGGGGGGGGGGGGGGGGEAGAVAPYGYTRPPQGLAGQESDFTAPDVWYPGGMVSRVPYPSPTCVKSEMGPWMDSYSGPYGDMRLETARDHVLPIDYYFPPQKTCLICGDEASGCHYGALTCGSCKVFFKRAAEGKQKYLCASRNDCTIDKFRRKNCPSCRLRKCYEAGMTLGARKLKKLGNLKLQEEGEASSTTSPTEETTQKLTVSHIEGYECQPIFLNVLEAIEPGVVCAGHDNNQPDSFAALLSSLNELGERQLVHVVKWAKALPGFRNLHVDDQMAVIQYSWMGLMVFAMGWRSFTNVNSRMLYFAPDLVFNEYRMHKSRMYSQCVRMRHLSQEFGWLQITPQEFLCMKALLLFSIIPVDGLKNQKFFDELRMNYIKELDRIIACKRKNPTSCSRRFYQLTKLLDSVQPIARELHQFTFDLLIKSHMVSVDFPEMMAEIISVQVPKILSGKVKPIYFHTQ
Chain of Glucocorticoid receptor (Homo sapiens) (P04150 whole entry, looked up): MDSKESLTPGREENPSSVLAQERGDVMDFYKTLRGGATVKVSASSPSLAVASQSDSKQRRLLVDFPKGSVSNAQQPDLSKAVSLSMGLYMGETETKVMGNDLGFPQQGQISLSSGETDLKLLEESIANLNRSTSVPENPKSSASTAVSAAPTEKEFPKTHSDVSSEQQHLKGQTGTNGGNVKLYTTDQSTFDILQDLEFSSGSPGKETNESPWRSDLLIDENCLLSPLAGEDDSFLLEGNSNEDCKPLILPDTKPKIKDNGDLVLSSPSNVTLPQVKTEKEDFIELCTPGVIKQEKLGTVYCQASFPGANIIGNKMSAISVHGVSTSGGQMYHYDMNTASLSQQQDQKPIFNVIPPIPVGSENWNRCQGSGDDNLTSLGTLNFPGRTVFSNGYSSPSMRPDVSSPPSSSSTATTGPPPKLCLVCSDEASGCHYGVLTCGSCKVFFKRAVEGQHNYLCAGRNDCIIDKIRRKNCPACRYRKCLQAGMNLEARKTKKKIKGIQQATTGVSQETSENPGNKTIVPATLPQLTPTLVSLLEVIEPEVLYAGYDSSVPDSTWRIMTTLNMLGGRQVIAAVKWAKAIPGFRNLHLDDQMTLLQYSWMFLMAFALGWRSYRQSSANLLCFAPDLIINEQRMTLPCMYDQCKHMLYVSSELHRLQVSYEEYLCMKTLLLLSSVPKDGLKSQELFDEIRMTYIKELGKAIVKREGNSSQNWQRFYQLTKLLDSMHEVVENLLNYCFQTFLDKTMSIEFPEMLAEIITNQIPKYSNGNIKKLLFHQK

As for `CCN(CC)CCOC(=O)C1(C2CCCCC2)CCCCC1`, the Potency entry in assay [1], in [2], in assay [3], in assay [4], in assay [5] and in assay [6] was “inactive” in each case. Besides, the Potency entry in assay [7], in [8], in [9], in assay [10], in [11] and in assay [15] was “inactive” each time. Moreover, the Potency in assay [12] is 21.1 µM (active); in [13] it was 23.7 µM (active). Besides, the call in assay [14] was inactive.

Turning to `S=C(SSSSSSC(=S)N1CCCCC1)N1CCCCC1`, in assay [1], the fluorescence, % of fluorescein was -0.141% [at 18.6 µM]. The fluorescence, % of fluorescent control is -0.263% [at 18.6 µM] in [2], 0.0303% [at 18.6 µM] in assay [4], -0.225% [at 18.6 µM] in [6] and 0.0837% [at 18.6 µM] in assay [8]. In addition, in [3], the activity change is -0.0539% [at 18.6 µM, active compounds read high]. In assay [5], the fluorescence, % of Rose Bengal was -0.0342% [at 18.6 µM]. For the same compound, the fluorescence, % of fluorescein control in assay [7] is -0.0879% [at 18.6 µM]. Further, the Potency entry in assay [9] and in assay [11] was “inactive” throughout. Also, the Potency in assay [16] was 0.674 µM (active); in assay [12], 0.425 µM (active); in [13], 0.674 µM (active); in assay [17], 0.68 µM (active); in assay [18], 1.51 µM (active).

With `O=C1NC2CCCCN2C12CCN(CCCN1c3ccccc3CCc3ccc(Cl)cc31)CC2` (stereo not given), the Potency result in assay [1], in [2], in [3], in assay [4], in assay [5] and in assay [6] was “inactive” each time. In addition, the Potency result in assay [7], in [8] and in assay [9] was “inactive” throughout. The Potency in assay [10] was 23.9 µM (active); in [16] it was 9.44 µM (active); in assay [12] it was 13.3 µM (active); in assay [13] it was 13.3 µM (active).

For the compound `O=C1Nc2ccc(Cl)cc2[C@@](C#CC2CC2)(C(F)(F)F)O1`, the Potency result in assay [1], in [2], in [3], in [4], in [5] and in assay [6] was “inactive” each time. In addition, the Potency result in assay [7], in assay [8], in assay [9] and in assay [18] was “inactive” each time. The Potency in assay [10] was 23.9 µM (active); in assay [12], 26.6 µM (active); in assay [13] it was 21.1 µM (active).

For the compound `Oc1ccc(-c2ccc(O)cc2)cc1`, the Potency result in [1], in assay [2], in assay [3], in [4], in assay [5] and in assay [6] was “inactive” throughout. Moreover, the Potency result in assay [7], in [8], in [9], in [11], in assay [17] and in assay [18] was “inactive” in each case. The Potency in assay [12] is 17.3 µM (active); in assay [13] it was 24.5 µM (active).

`CCCCCCCCCCCCCOP(=O)(O)O`: the Potency result in assay [1], in [2], in assay [3], in assay [4], in assay [5] and in [6] was “inactive” in each case. Moreover, the Potency result in assay [7], in assay [8], in [9], in [10], in [11] and in assay [16] was “inactive” throughout. Further, the Potency result in assay [12], in assay [13] and in assay [17] was “inactive” in each case.

Consider `CCCCCCCCCC(=O)N(C)C`, for which the Potency entry in assay [1], in [2], in assay [3], in assay [4], in assay [5] and in assay [6] was “inactive” throughout. Moreover, the Potency result in assay [7], in [8], in [9], in [10], in [11] and in assay [16] was “inactive” throughout. Moreover, the Potency result in assay [12], in assay [13], in [17] and in assay [18] was “inactive” in each case.

Consider `CC(=O)Oc1ccc(C2(c3ccc(OC(C)=O)cc3)C(=O)Nc3ccccc32)cc1`, for which the Potency entry in assay [1], in assay [2], in assay [3], in assay [4], in [5] and in [6] was “inactive” throughout. The Potency entry in assay [7], in [8], in [9], in assay [11], in assay [12] and in assay [17] was “inactive” throughout. Moreover, the Potency in [10] is 16.9 µM (active) and 26.8 µM (active).

Regarding `CCNc1nc(NC(C)CC)nc(OC)n1` (stereo not given), the Potency result in assay [1], in [2], in assay [3], in assay [4], in assay [5] and in assay [6] was “inactive” each time. Further, the Potency entry in assay [7], in assay [8], in [9], in assay [10], in [11] and in assay [17] was “inactive” in each case. The Potency result in [18] is “inactive”.

Regarding `SCCCCCCCCS`, the Potency entry in [1], in assay [2], in assay [3], in assay [4], in assay [5] and in [6] was “inactive” each time. The Potency entry in [7], in assay [8], in [11], in assay [17] and in [18] was “inactive” throughout. Besides, the Potency in assay [16] was 68.6 µM (active); in assay [13], 54.5 µM (active).

As for `Clc1ccc(C(Cn2ccnc2)OCc2c(Cl)cccc2Cl)c(Cl)c1` (stereo not given), the fluorescence, % of fluorescein in [1] was 0.16% [at 18.6 µM]. Further, the fluorescence, % of fluorescent control was -0.0423% [at 18.6 µM] in assay [2], -0.276% [at 18.6 µM] in assay [4], 0% [at 18.6 µM] in assay [6] and 0.116% [at 18.6 µM] in assay [8]. Besides, the activity change in assay [3] is -0.0265% [at 18.6 µM, active compounds read high]. Also, the fluorescence, % of Rose Bengal in [5] was -0.46% [at 18.6 µM]. Moreover, the fluorescence, % of fluorescein control in assay [7] is 0.0431% [at 18.6 µM]. The Potency entry in assay [11], in [17], in [19], in [18] and in [15] was “inactive” each time. Moreover, the Potency is 11.4 µM (active) in assay [16], 12.7 µM (active) in assay [12] and 11.4 µM (active) in [13].

For the compound `O=C(Nc1ccc(Cl)cc1)Nc1ccc(Cl)c(C(F)(F)F)c1`, the Potency entry in assay [1], in [2], in [3], in assay [4], in [5] and in assay [6] was “inactive” in each case. Also, the Potency result in assay [7] and in assay [8] was “inactive” throughout. The Potency in [11] was 21.3 µM (active); in [16] it was 4.22 µM (active); in assay [12], 5.31 µM (active); in assay [13] it was 5.31 µM (active); in [17], 6.01 µM (active); in [18], 23.7 µM (active).

With `CCCCCCOc1ccc(O)cc1`, the Potency result in assay [1], in assay [2], in [3], in assay [4], in assay [5] and in assay [6] was “inactive” each time. Also, the Potency result in [7], in assay [8], in [11], in [18] and in [15] was “inactive” in each case. For the same compound, the Potency in [16] is 6.11 µM (active); in [12] it was 5.45 µM (active); in [13], 7.7 µM (active); in [20], 24.5 µM (active).
